An excerpt weighted towards active compounds, which were near 7% of everything screened.
rCAG binder – r(CAG) repeat RNA binding. TO-PRO-1 dye displacement fluorescence. AID 651821. inhibition, % at 3 µM. hit rate 1.3% among 370,000;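 active = inhibition above the plate cutoff, the mean of all test compounds on that plate plus 3 SD, cut at about 35% in these data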;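 also: 0% = DMSO alone and 100% = 100 µM mitoxantrone as full dye displacement; higher means more dye released from RNA so lower well fluorescence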
KLK7 zymogen act – activates the human kallikrein-7 zymogen; AID 652039; activation, % at 7 µM; P49862; hit rate 0.9% among 370,000; purified proKLK7, EDANS-DABCYL substrate fluorescence; 100% is mature enzyme control, 0% vehicle;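 active = activation above the mean of all tested compounds plus 3 SD, computed per campaign excluding outliers beyond control limits, cut at about 13% in these data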
AHR act – human AHR activation | activation, % at 5 µM | AHR-responsive luciferase reporter cells, luminescence | hit rate 2.5% among 320,000; in the data active = activation above about 47%;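 also: 0% = vehicle wells and 100% = reference agonist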
ADAM17 inh – inhibitors of human ADAM17 | P78536 | hit rate 0.83% among 370,000 | recombinant ADAM17, EDANS/DABCYL FRET peptide cleavage | inhibition, % at 6.95 µM;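 active = inhibition above the mean of compounds lying between control limits plus 3 SD, set per campaign, cut at about 8.5% in these data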;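 also: 0% = DMSO-only wells as the low control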
Target sequence (P78536 215-824 limits assumed): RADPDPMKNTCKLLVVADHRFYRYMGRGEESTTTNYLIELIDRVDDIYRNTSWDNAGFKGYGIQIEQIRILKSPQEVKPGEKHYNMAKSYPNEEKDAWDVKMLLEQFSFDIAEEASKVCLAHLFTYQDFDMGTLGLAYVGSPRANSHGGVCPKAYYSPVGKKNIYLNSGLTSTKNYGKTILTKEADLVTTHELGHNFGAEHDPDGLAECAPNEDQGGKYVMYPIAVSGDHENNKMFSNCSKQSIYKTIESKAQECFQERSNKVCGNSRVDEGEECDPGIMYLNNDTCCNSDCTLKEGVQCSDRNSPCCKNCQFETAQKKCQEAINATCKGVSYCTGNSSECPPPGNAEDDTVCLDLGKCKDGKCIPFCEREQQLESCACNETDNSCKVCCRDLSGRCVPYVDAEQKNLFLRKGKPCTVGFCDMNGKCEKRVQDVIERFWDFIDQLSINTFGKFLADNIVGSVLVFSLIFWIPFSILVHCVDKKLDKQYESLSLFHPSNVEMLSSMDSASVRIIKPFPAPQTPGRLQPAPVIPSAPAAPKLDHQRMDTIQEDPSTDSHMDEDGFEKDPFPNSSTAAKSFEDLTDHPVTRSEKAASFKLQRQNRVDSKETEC
ADAM10 inh – inhibits human ADAM10; hit rate 0.62% among 370,000; O14672; inhibition, % at 7 µM; recombinant ADAM10, EDANS/DABCYL FRET peptide cleavage, 3 h;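 active = inhibition above a per-campaign cutoff equal to the mean of compounds falling between control-based bounds plus 3 SD, cut at about 20% in these data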;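 also: 0% = DMSO wells while the 100% control is not disclosed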
NR3A LBD binder – modulates the human NR3A ligand-binding domain; NR3A LBD differential scanning fluorimetry, Tm shift; 0% = protein alone, 100% = glycine-bound protein; Tm shift relative to glycine control, % at 25 µM; hit rate 2.5% among 340,000;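 active = melting temperature shift of at least 10% of the positive control shift, at one fixed dose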
proKLK7 act conf – proKLK7 activation, confirmation; hit rate 68% among 3,200; activation, % at 7 µM; shares compounds with KLK7 zymogen act; purified proKLK7, EDANS-DABCYL substrate fluorescence; scaled: vehicle 0, mature enzyme 100; AID 686949;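 active = activation, as change over the incubation, above the mean of all tested compounds plus 3 SD, cut at about 13% in these data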
EDANS-DABCYL int – fluorescence interference counter-screen for KLK7 activators | shares compounds with KLK7 zymogen act | EDANS-DABCYL substrate fluorescence interference, no enzyme, 4 h; solvent 0%, active enzyme control 100% | activation, % at 7 µM | hit rate 80% among 3,200 | AID 686952;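 active = activation above the all-compound mean plus 3 SD, ignoring values outside control-based bounds, cut at about 4.8% in these data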;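 also: value is the 4 h activation minus the activation read at time zero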
EDANS interf – optically interferes with EDANS-DABCYL fluorescence, kallikrein-7 activator counter-screen | shares compounds with KLK7 zymogen act | EDANS-DABCYL peptide fluorescence interference, no enzyme | EC50, µM | hit rate 20% among 250 | AID 720493;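 active = compounds that raise the fluorescence signal in this interference counterscreen, with EC50 at or below 10 µM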;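 also: intact quenched peptide substrate alone read at 355 nm excitation and 520 nm emission; signal is fluorescence gain from T0 to T4 after four hours at room temperature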
* marks the source's active call; other numbers are inactive results; i = inactive; x = no result given.

SMILES | rCAG binder | KLK7 zymogen act | AHR act | ADAM17 inh | ADAM10 inh | NR3A LBD binder | proKLK7 act conf | EDANS-DABCYL int | others
C=CCN(CC=C)c1nc2ccccc2nc1C(C#N)C(=O)OC(C)C (stereo not given) | -4 | 19* | 18 | -229 | i | -5 | 22* | 22*
CC(=O)N1CCN(C(=O)c2ccc(CNC(=O)c3cccc(Br)c3)cc2)CC1 | 0 | 0 | x | 2 | 0 | x | x | x
Cc1sc2nc3ccc(NCc4ccco4)nn3c(=O)c2c1C | 3 | 17* | -1 | -50 | -127 | 0 | 74* | 70*
CCOC(=O)c1cc2c(=O)n3ccccc3nc2n(C(C)C)c1=NC(=O)c1ccncc1 | -6 | 37* | 3 | i | i | 2 | 56* | 62*
CCOC(=S)SCC(=O)N1CCc2cc(OC)c(OC)cc2C1C1C(=O)CC(C)(C)CC1=O (stereo not given) | -1 | 26* | 0 | -30 | -106 | 0 | 3 | 3
N#CC1=C(N)Oc2c(oc(CO)cc2=O)C1c1ccsc1 (stereo not given) | -1 | 0 | 6 | -2 | -11 | 0 | x | x
O=C1/C(=C\c2ccc(Br)cc2)SC(=S)N1NS(=O)(=O)c1ccccc1 | 6 | 0 | 2 | -7 | 11 | -5 | x | x
COc1ccc(-c2nnc3n2N=C(c2cccc([N+](=O)[O-])c2)CS3)cc1 | 9 | 0 | x | -2 | -17 | x | x | x
Cn1c(=O)c2cc(NC(=O)NCc3ccc(F)cc3)ccc2n1C | 3 | 39* | x | i | i | x | 31* | 36*
COCCCNC(=S)N1CCN(c2nc(-c3ccccc3)cs2)CC1 | -1 | 0 | -3 | 2 | 10 | -3 | x | x
CCC(C)N(C(=O)CSc1nnc(-c2cccnc2)n1C1CCCCC1)C(C)CC (stereo not given) | -2 | 0 | x | 1 | -6 | x | x | x
Cn1c(=O)c2cc(NC(=O)CCc3ccc4c(c3)OCO4)ccc2n1Cc1ccc(F)cc1 | 3 | 32* | x | -244 | i | x | 65* | 72*
COCCCn1c(=N)c(C(=O)NCC2CCCO2)cc2c(=O)n3ccccc3nc21 (stereo not given) | -6 | 33* | 3 | -413 | i | 0 | 11 | 15*
C[C@@H](NC(=O)c1[nH]cnc1C(=O)Nc1ccc(Cl)cc1)c1ccccc1 | 23 | -1 | -6 | -3 | -8 | -1 | x | x
CCC(C#Cc1ccccc1)N(C)C(N)=NC(=O)/C=C/c1ccccc1 (stereo not given) | x | x | x | 0 | 0 | x | x | x
COc1ccc(/C=C/C(=O)Nc2ccc(-n3nncc3-c3ccc(OC)c(OC)c3)cc2)cc1OC | 27 | 28* | 15 | -16 | -90 | 0 | -9 | -20
COC(=O)CSc1ccc2c(N)c(C(=O)OC)sc2c1 | 5 | 45* | -5 | -48 | -184 | -2 | 27* | 29*
CC1(C(=O)NS(=O)(=O)c2ccccc2)CCN1C(=O)CCc1ccccc1 (stereo not given) | 0 | -1 | x | -4 | -7 | x | x | x
CCOC(=O)c1cc2c(=O)n3ccccc3nc2n(CCOC)c1=NC(=O)c1ccncc1 | -6 | 24* | 1 | i | i | -1 | 8 | 13*
CC(C)CC1C(=O)N(Cc2cn(CCC3OCCCO3)nn2)CCS(=O)(=O)N1Cc1ccc(-c2ccc(Cl)cc2)cc1 (stereo not given) | 8 | 0 | x | 2 | -17 | x | x | x
CC/C(C)=N/N1C(=O)c2ccccc2NC1(C)CC (stereo not given) | 2 | 19* | 4 | -172 | i | -1 | 45* | 39*
O=C(Nc1nccs1)c1ccccc1Br | 1 | 0 | 2 | -3 | 0 | 0 | x | x
CCOc1ccc(CCNC(=O)c2ccccn2)cc1OCC | x | x | x | -3 | -2 | x | x | x
CCCCN(CC)CCCNC(=O)c1cc2c(=O)[nH]c3ccccc3c2s1 | 14 | 15* | 2 | -210 | i | -2 | 9 | 6.2*
O=C(CN1C(=O)S/C(=C\c2ccc(O)c([N+](=O)[O-])c2)C1=O)Nc1ccc(N2CCOCC2)cc1 | -1 | 0 | x | 2 | -9 | 0 | x | x
SMILES | rCAG binder | KLK7 zymogen act | AHR act | ADAM17 inh | ADAM10 inh | NR3A LBD binder | proKLK7 act conf | EDANS-DABCYL int | others
CCNC(=S)NNC(=O)c1cc(-c2ccccc2C)nc2ccccc12 | x | x | 18 | x | x | -8 | x | x
O=C(/C=C/c1cccs1)Nc1nccs1 | -5 | 15* | 21 | -11 | -27 | -10 | 10 | 17*
CC(=O)C1=C(C)N(Cc2ccc(Br)cc2)C(=S)NC1c1cccc(F)c1 (stereo not given) | 5 | 0 | x | 7 | 17 | x | x | x
COC(=O)[C@]12C[C@H](CC(=O)N3CCSCC3)C(=O)N(CCC3=CCCCC3)C1=C[C@H](C(C)(C)C)O[C@@H]2C | 1 | 0 | x | 2 | 4 | x | x | x
CN(C)Cc1c(O)ccc2c3c(c(=O)oc12)CCCCC3 | 2 | 48* | -2 | i | i | -1 | 57* | 78*
O=S(=O)(c1ccc(-c2cn3ccccc3n2)cc1)N1CCOCC1 | 7 | 16* | 0 | i | i | 2 | 19* | 16* | EDANS interf=>70
CCOc1ccc(/C=N/NC(=O)c2c(C)n(C)c3ccc(OC)cc23)cc1 | 1 | 1 | 11 | 3 | 2 | -13 | x | x
Clc1ccc2nc(-c3ccc4c(c3)OCO4)cn2c1 | 0 | 14* | 23 | -230 | i | -1 | 7 | 7.8*
N=c1c(C(=O)NCC2CCCO2)cc2c(=O)n3ccccc3nc2n1C1CCCC1 (stereo not given) | -2 | 106* | 5 | i | i | 0 | 42* | 30* | EDANS interf=>69
N=c1c(C(=O)NC2CCCC2)cc2c(=O)n3ccccc3nc2n1CCCN1CCOCC1 | -4 | 26* | -1 | -355 | i | 1 | -24 | -17
COc1ccc(NC(=S)Nc2ccc3c(c2)c(=O)n(C)n3-c2ccccc2)cc1 | 5 | 42* | x | -297 | i | x | 36* | 48*
COc1ccccc1C1C=C(c2ccccc2)Nc2nnnn21 (stereo not given) | 0 | 21* | 43 | -6 | -33 | 0 | 16* | 14* | EDANS interf=i

Screens from PubChem.
